Assay outcomes: PubChem BioAssay, The Scripps Research Institute Molecular Screening Center
M1 ag = agonists of human M1 muscarinic receptor; activation, % at 3 µM; P11229; CHO-K1 hM1, Fluo-8 calcium fluorescence, agonist mode; 0% DMSO, 100% acetylcholine EC100; actives 0.33% (n = 360,000);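 active = activation above the run's mean compound activation plus 3 SD, cut at about 16% in these data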;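 note: peak over basal fluorescence ratio within a 140 s kinetic read after compound addition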
Target sequence (P11229 whole entry, looked up): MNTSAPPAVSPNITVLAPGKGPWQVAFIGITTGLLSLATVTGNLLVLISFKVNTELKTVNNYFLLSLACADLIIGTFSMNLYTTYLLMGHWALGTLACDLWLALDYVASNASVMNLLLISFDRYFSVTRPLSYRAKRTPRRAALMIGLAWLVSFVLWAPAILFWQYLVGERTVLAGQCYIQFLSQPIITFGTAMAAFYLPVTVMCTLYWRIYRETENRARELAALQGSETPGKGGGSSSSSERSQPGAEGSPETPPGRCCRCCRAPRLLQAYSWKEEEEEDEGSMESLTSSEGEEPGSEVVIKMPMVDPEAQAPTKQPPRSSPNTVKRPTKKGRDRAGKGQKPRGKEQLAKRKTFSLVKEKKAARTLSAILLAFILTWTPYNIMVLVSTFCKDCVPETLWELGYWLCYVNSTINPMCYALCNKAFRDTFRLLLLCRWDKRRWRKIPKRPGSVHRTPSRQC
M1 PAM = positive allosteric modulators of human M1 muscarinic receptor | CHO-K1 hM1, Fluo-8 calcium fluorescence, ACh EC20; 0% = ACh EC20, 100% = maximal ACh | activation, % at 3 µM | actives 0.088% (n = 360,000) | AID 588819; in the data active = activation above about 19%, passing the limit was not always enough
M1 PAM parental = M1 PAM counterscreen hit in parental CHO-K1 cells; ATP EC20, Fluo-8 calcium fluorescence; 0% at ATP EC20, 100% at ATP max; activation, % at 3 µM; actives 0.02% (n = 360,000);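 active = activation above the run cutoff, the mean activation of all test compounds plus 3 SD, cut at about 40% in these data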;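 note: peak over basal fluorescence ratio in a 140 s read after ATP addition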
M1 antag = blocks human M1 muscarinic receptor. P11229. CHO-K1 hM1, Fluo-8 calcium fluorescence, ACh EC80 antagonist. inhibition, % at 3 µM. actives 1.3% (n = 360,000). AID 588852;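 active = percent inhibition above its own plate's cutoff, namely the mean of that plate's compound wells plus 3 SD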;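 note: peak over basal fluorescence ratio during 140 s after agonist addition; 0% = ACh EC80 plus DMSO and 100% = DMSO alone without agonist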
M1 ag parental = counter-screen for M1 agonists: effect in parental CHO-K1 cells; activation, % at 3 µM; AID 602248; Fluo-8 calcium fluorescence; scaled to maximal ATP response, vehicle zero; actives 0.48% (n = 360,000); in the data active = activation above about 15%;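 note: untransfected CHO-K1 host cells lacking M1 receptor as counterscreen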
CHO-K1 Ca antag = counter-screen for M1 antagonists: effect in parental CHO-K1 cells; AID 602250; inhibition, % at 3 µM; actives 0.6% (n = 360,000); ATP-induced calcium, Fluo-8 fluorescence;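 active = inhibition above a per-plate cutoff, the plate's mean sample inhibition plus 3 SD, cut at about 24% in these data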;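 note: 0% = DMSO plus EC80 ATP and 100% = DMSO alone without ATP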
* marks the source's active call; other numbers are inactive results; . = no result shown. Only some compounds are listed: those with a hit (about 2.4% of all), similar ones and a draw of the others.

SMILES	M1 ag	M1 PAM	M1 PAM parental	M1 antag	M1 ag parental	CHO-K1 Ca antag
CN(CC(=O)Nc1cccc(F)c1)C(=O)Cc1n[nH]c(=O)c2ccccc12	-3	-15	13	41*	0	-3
CCCCN1/C(=C/c2ccc3ccccc3[n+]2CC)Sc2ccccc21	26*	-19	7	44*	19*	22
COC(=O)[C@@]1(Sc2ccc(C)cc2)CC(=O)N(C(=O)C2CC2)[C@@H]1c1ccccc1	.	.	-2	.	1	-1
COC(=O)c1ccn(CSc2c(F)c(F)cc(F)c2F)n1	-4	13	13	-12	0	-11
O=S(=O)(c1cccc2cnccc12)N1CCCNCC1	-6	-5	-6	-9	0	1
CN(C)CC(O)COC(c1ccc(Cl)cc1)c1ccc(Cl)cc1 (configuration not stated)	-6	-21	15	41*	5	-12
CN(C(=O)COC(=O)c1ccc(S(=O)(=O)N2CCCC2)cc1)c1ccccc1	-6	-22	13	50*	4	-18
Cc1cc(C)nc(/N=C(\N)N(Cc2ccccc2)Cc2ccccc2)n1	-14	-33	-15	100*	4	18
CC1=C(C(=O)c2ccccc2)C(c2cccc([N+](=O)[O-])c2)NC(=S)N1 (configuration not stated)	-6	-1	4	2	1	-11
O=C(COC(=O)/C=C/c1ccc(C(F)(F)F)cc1)NCC1CCCCC1	-1	6	13	-9	1	-3
CN(CCOc1ccccc1)Cc1ccccc1	-9	-4	9	6	1	-10
CCC(C)NCCOCCOc1ccc(Cl)cc1Br (configuration not stated)	-7	-22	-9	42*	1	16
O=C1NC(=S)S/C1=C\c1ccc(SCc2ccco2)o1	-3	5	18	3	1	-6
C=CCc1cc(Cl)ccc1OCCCNC(C)CC (configuration not stated)	-7	-22	1	24*	2	-2
O=C(CN1C(=O)C(=O)N(Cc2ccccc2)C1=O)c1ccc[nH]1	-4	1	-2	0	0	6
COc1cc2c3c(c1)c(N=NC(N)=S)c(O)n3C(C)(C)C=C2C	-3	17	-19	33*	0	-9
CC1OC(CC(=O)O)CC2=C1C(=O)c1c(O)cccc1C2=O (configuration not stated)	15	3	21	46*	10	20
O=S1(=O)N=C2CCCCCN2C(c2ccc(Cl)cc2)N1 (configuration not stated)	-7	13	12	-8	0	-20
Cc1ccc(-c2c(C(=O)N/N=C/c3ccsc3)nnn2-c2nonc2N)cc1	41*	1	2	-1	17*	-4
COc1ccccc1Cn1c(C)c(C(=O)NCc2ccc(C#N)cc2)sc1=O	16*	-33	19	32*	28*	-4
Cc1cccc(C(=O)Oc2ccc(/C=N/NC(=O)c3ccccc3O)cc2)c1	-2	-18	8	23	10	6
Cc1ccc2[nH]cc(C(=O)CN3CCN(c4ccccc4F)CC3)c2c1	3	1	7	-5	16*	-6
Cc1cc2cc(CNC(=O)c3ccc(S(=O)(=O)N4CCCCC4)cc3)ccc2n1C	-11	-13	-1	13	2	4
OC(C#CCCN1CCCCC1)(c1ccccc1)c1ccccc1	-3	-27	10	99*	0	-10
C[N+]1(C)CCC(OC(=O)C(O)(c2ccccc2)C2CCCC2)C1 (configuration not stated)	-9	-25	11	97*	1	-9
SMILES	M1 ag	M1 PAM	M1 PAM parental	M1 antag	M1 ag parental	CHO-K1 Ca antag
O=C(Oc1ccc2c(-c3ccccc3)cc(=O)oc2c1)C1CCCCC1	-2	-10	-4	6	0	12
Cc1cccc2c1cnn2C(=O)CCC(=O)N1CC(C)CC(C)C1 (configuration not stated)	-6	-3	-1	-3	1	9
Cc1nn(C)cc1CN1CCCC(C(=O)c2ccc(-c3ccccc3)c(F)c2)C1 (configuration not stated)	-9	-26	15	52*	26*	12
CC(=O)N1CCN(C(=O)c2ccc(Cl)c(S(=O)(=O)N3CCc4ccccc43)c2)CC1	-4	9	8	-10	1	-17
Cc1cc(NC(=O)CS(=O)(=O)c2cn(Cc3ccc(F)cc3)c3ccccc23)no1	32*	11	2	17	10	-4
COC(=O)c1nc2n(n1)C(c1ccc(OC)c(OC)c1)C(C(=O)OC1CCCCC1)=C(C)N2 (configuration not stated)	-1	-3	-8	14	0	28*
CC(C)c1cc(NC(=O)CCl)on1	-9	11	-4	-1	0	12
C=CCn1c(SCCOC)nc2c1c(=O)[nH]c(=O)n2C	-4	6	22	-10	1	-9
Cc1ccc(C(=O)N(Cc2nnc(-c3ccccc3Cl)o2)C2CC2)o1	-7	4	10	-12	1	-7
CN1CCN(c2nc(-c3ccc(Cl)c(Cl)c3)nc3ccccc23)CC1	-2	1	1	-5	0	-4
O=C(CCCSc1nc2ccccc2[nH]1)NCc1ccccc1F	-11	8	18	-11	17*	0
C[C@H](CO)N1C[C@H](C)[C@@H](CN(C)C(=O)Nc2ccc(C(F)(F)F)cc2)Oc2c(NC(=O)Nc3ccc(C(F)(F)F)cc3)cccc2C1=O	0	3	21	-1	3	-10
COc1ccc(N2CCN(CC(=O)c3c[nH]c4ccccc34)CC2)cc1	0	13	-22	-11	0	24*
COCOc1cccc(CN2CCC2(C)C(=O)Nc2ccc3c(c2)OCO3)c1 (configuration not stated)	-1	3	30	3	2	-14
CCCN(CCC)CCCNc1ccc(C(=O)Nc2cccc(OC)c2)cc1[N+](=O)[O-]	-7	-24	6	40*	1	-15
O=C(O)c1ccc(N=Cc2nc(-c3ccco3)oc2O)cc1	-4	2	5	1	0	2
Cc1ccc(OCCn2c(=O)sc3ccccc32)cc1	-7	-5	11	-10	0	-4
O=C1c2ccccc2-c2onc3ccc(N4CCCC4)c1c23	4	-6	-14	20	3	9
CCOc1ccccc1NC(=O)C(c1ccccc1)N1CCN(CC(=O)N2CCOCC2)CC1 (configuration not stated)	-1	-3	-1	7	0	-3
Cc1ccc(C(C(=O)NC2CCCCC2)N(CC2CCCO2)C(=O)CNC(=O)c2cccs2)cc1 (configuration not stated)	-1	-18	-2	37*	0	-1
CN(CC(=O)Nc1cccc(S(=O)(=O)NC2=NCCCCC2)c1)Cc1ccc(C(C)(C)C)cc1	-4	-4	-8	11	5	3
Cc1ccc2c(c1)NC(=O)C(CC(=O)Nc1ccc(CN3CCC(C)CC3)cc1)O2 (configuration not stated)	-13	-35	22	101*	0	-7
COc1ccc(CCNC(=O)c2cc(-c3ccccn3)nc3c(Cl)cccc23)cc1OC	-3	5	0	-11	0	-5
Cc1nnc(SCC(=O)Nc2ccc(S(=O)(=O)N3CCCC3)cc2)n1N	-3	-21	1	54*	0	-2
